Test results published in PubChem BioAssay (NCATS).
Inconclusive results are not listed. A number with no mark means an inactive call. Active and inactive are the calls of the source. Calls follow the shape of the dose curve; as a rule, active = well fitted curve in the direction sought with a large enough effect; inconclusive = small, poorly fitted or top-dose-only effect, or another doubt; inactive = no such curve, though single readings can be large; an effect the other way counts as inactive or inconclusive. *1 amine or outer side, *2 acyl side, *3 side chain or, on linkers, in order; H or OH if unused. Where a SMILES comes first, the peptide text is derived from it. Bridges are numbered along the chain shown (N, C = ends). Roman numbers before positions name the chains, in order. [ ]: non-standard residue; d: D form. ξ: configuration not given here. Actinocin(9to1) = Cc1c2oc3c(C)ccc(C(=O)[*:1])c3nc-2c(C(=O)[*:2])c(N)c1=O; ξNMeV = CNC(C(=O)O)C(C)C; ξV = CC(C)C(N)C(=O)O; Sar = CNCC(=O)O

Test: Identifying Small Molecule Inhibitors of Pancreatic Cancer Stem Cells (A2780, Spheroid) (AID 1259357);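 also: spheroids pre-formed over 14 days in stem cell medium on hydrogel; compound exposure lasted 48 h before the ATP luminescence read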;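 as to viability (percent of control): 100% = DMSO treated cells and 0% = wells without cells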
Settings: Potency: A2780 spheroid viability; series mostly up to 46.1 µM; viability (percent of control): at the top concentration
Outline: (§1)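 Endpoint: ATP-based luminescence, 48 h drug exposure. Bortezomib at 9.2 uM final as full-kill control; DMSO vehicle as negative control; activity normalized between vehicle and cell-free wells.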
Potency is read from the fitted curve at half-maximal effect.

SMILES	viability (percent of control)	Potency
CCCCCCCCCCCCCCCCCCOP(=O)([O-])OC1CC[N+](C)(C)CC1	100% [at 29.8 µM]	–
CCC1(Cc2ccc(N)cc2)CCC(=O)NC1=O (centres undefined)	108% [at 92.2 µM]	–
CC[C@@H](C(=O)O)C1CC[C@H](C)C([C@@H](C)[C@H](O)[C@H](C)C(=O)[C@H](CC)C2O[C@]3(C=C[C@@H](O)[C@]4(CC[C@@](C)(C5CC[C@](O)(CC)[C@H](C)O5)O4)O3)[C@H](C)C[C@@H]2C)O1 (some centres undefined)	–	0.0332 µM (active)
C[C@@H]1CCN(C(=O)CC#N)C[C@@H]1N(C)c1ncnc2[nH]ccc12	97.3%	–

Test: Identifying Small Molecule Inhibitors of Pancreatic Cancer Stem Cells (SN12C, Adherent) (AID 1259358);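 also: cell survival measured after 48 h of compound exposure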
Settings: viability/growth inhibition; series mostly up to 46.1 µM; viability (percent of control): at the top concentration
Outline: as §1

SMILES	Potency	viability (percent of control)
CCC1(O)CC2CN(CCc3c([nH]c4ccccc34)[C@@](C(=O)OC)(c3cc4c(cc3OC)N(C=O)[C@H]3[C@](O)(C(=O)OC)[C@H](OC(C)=O)[C@]5(CC)C=CCN6CC[C@]43[C@@H]65)C2)C1 (some centres undefined)	1.18 µM (active)	–
CCCCCCCCCCCCCCCCCCOP(=O)([O-])OC1CC[N+](C)(C)CC1	–	108% [at 29.8 µM]
CCC1(Cc2ccc(N)cc2)CCC(=O)NC1=O (centres undefined)	–	113% [at 92.2 µM]
CCOc1cc2ncc(C#N)c(Nc3ccc(OCc4ccccn4)c(Cl)c3)c2cc1NC(=O)/C=C/CN(C)C	0.418 µM (active)	–
C[C@@H]1CCN(C(=O)CC#N)C[C@@H]1N(C)c1ncnc2[nH]ccc12	–	97.5%
Cc1nnc(C(C)C)n1C1CC2CCC(C1)N2CC[C@H](NC(=O)C1CCC(F)(F)CC1)c1ccccc1 (some centres undefined)	–	91.1%
O=C(O)CC/C=C\CC[C@H]1[C@@H](N2CCCCC2)[C@@H](O)C[C@@H]1OCc1ccc(-c2ccccc2)cc1	–	111%
CC(NC(=O)Cc1cc(F)cc(F)c1)C(=O)NC(C(=O)OC(C)(C)C)c1ccccc1 (centres undefined)	–	112%
O=c1cc(C2=CC=CC3Sc4ccccc4SC23)oc(N2CCOCC2)c1 (centres undefined)	–	97.9%
CN(NC(=O)CC(=O)NN(C)C(=S)c1ccccc1)C(=S)c1ccccc1	–	114%

Test: Identifying Small Molecule Inhibitors of Pancreatic Cancer Stem Cells (Panc1, Spheroid) (AID 1259359);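 also: compound exposure lasted 48 h before reading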
Settings: Panc1 spheroid cancer stem cell viability; series mostly up to 46.1 µM; viability, % of control: at the top concentration
Outline: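 After a 4 h attachment period, compounds were pinned into wells and cultures held 48 h under standard incubator conditions. Viability was then measured as CellTiter-Glo luminescence following 10 min at room temperature.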

SMILES	Potency	viability, % of control
CC[C@@H](C(=O)O)C1CC[C@H](C)C([C@@H](C)[C@H](O)[C@H](C)C(=O)[C@H](CC)C2O[C@]3(C=C[C@@H](O)[C@]4(CC[C@@](C)(C5CC[C@](O)(CC)[C@H](C)O5)O4)O3)[C@H](C)C[C@@H]2C)O1 (some centres undefined)	14.8 µM (active)	–
O=C(O)CC/C=C\CC[C@H]1[C@@H](N2CCCCC2)[C@@H](O)C[C@@H]1OCc1ccc(-c2ccccc2)cc1	–	97.5%
Cc1c2oc3c(C)ccc(C(=O)N[C@@H]4C(=O)NC(C(C)C)C(=O)N5CCC[C@H]5C(=O)N(C)CC(=O)N(C)C(C(C)C)C(=O)O[C@@H]4C)c3nc-2c(C(=O)N[C@@H]2C(=O)NC(C(C)C)C(=O)N3CCC[C@H]3C(=O)N(C)CC(=O)N(C)C(C(C)C)C(=O)O[C@@H]2C)c(N)c1=O (some centres undefined) (I: T[ξV]P[Sar][ξNMeV] / II: T[ξV]P[Sar][ξNMeV]; ester I:1-I:C, II:1-II:C; linker I:N-II:N via Actinocin(9to1))	0.0047 µM (active)	–
CN(NC(=O)CC(=O)NN(C)C(=S)c1ccccc1)C(=S)c1ccccc1	0.0033 µM (active)	–

Test: Identifying Small Molecule Inhibitors of Pancreatic Cancer Stem Cells (SN12C, Spheroid) (AID 1259360);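 as to viability (% of control): 100% = DMSO-treated cells and 0% = wells without cells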
Settings: Potency: SN12C spheroid viability; series mostly up to 46.1 µM; viability (% of control): at the top concentration
Outline: as §1

SMILES	Potency	viability (% of control)
CCC1(O)CC2CN(CCc3c([nH]c4ccccc34)[C@@](C(=O)OC)(c3cc4c(cc3OC)N(C=O)[C@H]3[C@](O)(C(=O)OC)[C@H](OC(C)=O)[C@]5(CC)C=CCN6CC[C@]43[C@@H]65)C2)C1 (some centres undefined)	3.32 µM (active)	–
CCCCCCCCCCCCCCCCCCOP(=O)([O-])OC1CC[N+](C)(C)CC1	–	103% [at 29.8 µM]
CCC1(Cc2ccc(N)cc2)CCC(=O)NC1=O (centres undefined)	–	103% [at 92.2 µM]
CC[C@@H](C(=O)O)C1CC[C@H](C)C([C@@H](C)[C@H](O)[C@H](C)C(=O)[C@H](CC)C2O[C@]3(C=C[C@@H](O)[C@]4(CC[C@@](C)(C5CC[C@](O)(CC)[C@H](C)O5)O4)O3)[C@H](C)C[C@@H]2C)O1 (some centres undefined)	1.87 µM (active)	–
CCOc1cc2ncc(C#N)c(Nc3ccc(OCc4ccccn4)c(Cl)c3)c2cc1NC(=O)/C=C/CN(C)C	4.69 µM (active)	–
C[C@@H]1CCN(C(=O)CC#N)C[C@@H]1N(C)c1ncnc2[nH]ccc12	–	95.1%
Cc1nnc(C(C)C)n1C1CC2CCC(C1)N2CC[C@H](NC(=O)C1CCC(F)(F)CC1)c1ccccc1 (some centres undefined)	–	101%
O=C(O)CC/C=C\CC[C@H]1[C@@H](N2CCCCC2)[C@@H](O)C[C@@H]1OCc1ccc(-c2ccccc2)cc1	–	96.9%
Cc1c2oc3c(C)ccc(C(=O)N[C@@H]4C(=O)NC(C(C)C)C(=O)N5CCC[C@H]5C(=O)N(C)CC(=O)N(C)C(C(C)C)C(=O)O[C@@H]4C)c3nc-2c(C(=O)N[C@@H]2C(=O)NC(C(C)C)C(=O)N3CCC[C@H]3C(=O)N(C)CC(=O)N(C)C(C(C)C)C(=O)O[C@@H]2C)c(N)c1=O (some centres undefined) (I: T[ξV]P[Sar][ξNMeV] / II: T[ξV]P[Sar][ξNMeV]; ester I:1-I:C, II:1-II:C; linker I:N-II:N via Actinocin(9to1))	0.0047 µM (active)	–
O=c1cc(C2=CC=CC3Sc4ccccc4SC23)oc(N2CCOCC2)c1 (centres undefined)	–	99.6%
CN(NC(=O)CC(=O)NN(C)C(=S)c1ccccc1)C(=S)c1ccccc1	0.743 µM (active)	–
